Experimental data from PubChem BioAssay AID652018 (The Scripps Research Institute Molecular Screening Center, 2013).
The source made the active and inactive calls.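 Rule for the calls: active = at least 50% inhibition of LYPLA1 or LYPLA2 at 300 nM, with no off-target enzyme hit at any dose; inactive = under 50% inhibition on both enzymes, or any off-target hit.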

Test system: Anti-Targets
Test: LYPLA1/LYPLA2 inhibition and anti-target count – cell lysate, competitive ABPP, HEK293T proteome, set 2, selectivity assay for LYPLA1 inhibitor project, late-stage follow-up (AID 652018)
Conditions: competitive ABPP FP-PEG-Rh gel; anti-targets hit, at 10 µM

Compound | anti-target count | outcome
O=C(CN1CCN(C(=O)n2cc(-c3ccc(OC(F)(F)F)cc3)nn2)CC1)Nc1cc(C(F)(F)F)ccc1Cl | 0 | inactive
O=C(CN1CCN(C(=O)n2nc(Br)c(Br)n2)CC1)Nc1cc(C(F)(F)F)ccc1Cl | 0 | inactive
O=C(CN1CCN(C(=O)n2cc(C(O)(c3ccccc3)c3ccccc3)nn2)CC1)Nc1cc(C(F)(F)F)ccc1Cl | 0 | inactive
COc1ccc(N2CCN(C(=O)n3nc(Br)nc3Br)CC2)cc1 | 0 | inactive
O=C(CN1CCN(C(=O)n2ncc(-c3ccc(OC(F)(F)F)cc3)n2)CC1)Nc1cc(C(F)(F)F)ccc1Cl | 0 | inactive
COc1ccc(N2CCN(C(=O)n3ncc(-c4ccc(OC(F)(F)F)cc4)n3)CC2)cc1 | 0 | inactive
COc1ccc(N2CCN(C(=O)n3nccn3)CC2)cc1 | 0 | inactive
COc1ccc(N2CCN(C(=O)n3cc(C(O)(c4ccccc4)c4ccccc4)nn3)CC2)cc1 | 2 | active
O=C(CN1CCN(C(=O)n2ncc(-c3ccc(Br)cc3)n2)CC1)Nc1cc(C(F)(F)F)ccc1Cl | 0 | inactive
O=C(CN1CCN(C(=O)n2ncc(-c3ccc(-c4ccccc4)cc3)n2)CC1)Nc1cc(C(F)(F)F)ccc1Cl | 0 | inactive
COc1ccc(N2CCN(C(=O)n3cc(-c4ccc(OC(F)(F)F)cc4)nn3)CC2)cc1 | 0 | inactive
O=C(N1CCN(c2ccc(Cl)c(Cl)c2)CC1)n1ncc(C(O)(c2ccccc2)c2ccccc2)n1 | 0 | inactive
